According to PubChem BioAssay AID1159580 (chemical genetic matrix, 2015):
“And” between values parts separate entries of the source, which are not always exact repeats. Equal values may be shown once. Out of some 5,500 compounds screened, about 2,000 (36%) were called active. Another 18% or so got no clear call; they are omitted. Rule as the data show it: active = normalized growth mostly below about 0.91 (no sharp cut-off); inconclusive = no clear call, values can overlap the other calls; inactive = mostly above about 0.92. The list shows a part of the results.

Experiment: chemical genetic growth profiling, strain panel (AID 1159580);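 also: tested at 20 µM; growth read once vehicle control cultures reached saturation at 30 °C; 1 = growth at the plate median or of vehicle wells; lower values mean less growth of the strain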
Conditions: S. cerevisiae deletion strains, growth OD

Measured: normalized growth

NCCc1ccc(O)c(O)c1
inactive: locus YAL013W, strain DEP1, hits give low values 1 and 0.968 | locus YAL021C, strain ccr4, hits give low values 1.01 | locus YAL026C, strain drs2, hits give low values 1 | locus YAL030W, strain snc1, hits give low values 1.01 | locus YAL040C, strain CLN3, hits give low values 0.983 | locus YBL061C, strain skt5, hits give low values 0.998 | locus YBR009C, strain hhf1, hits give low values 0.978 | locus YBR021W, strain FUR4, hits give low values 0.999 | locus YBR023C, strain chs3, hits give low values 1 | locus YBR171W, strain sec66, hits give low values 0.997 | locus YBR229C, strain ROT2, hits give low values 1 | locus YBR231C, strain swc5, hits give low values 0.997 | locus YBR279W, strain paf1, hits give low values 1 | locus YCL011C, strain gbp2, hits give low values 0.981 | locus YCL016C, strain dcc1, hits give low values 0.991 | locus YCL029C, strain bik1, hits give low values 0.965 | locus YCL061C, strain MRC1 (second series), hits give low values 0.997 | locus YCL061C, strain MRC1, hits give low values 0.987 | locus YCL069W, strain vba3, hits give low values 0.981 | locus YCR088W, strain abp1, hits give low values 0.995 | locus YDL005C, strain med2, hits give low values 1 | locus YDL035C, strain GPR1, hits give low values 1.01 | locus YDL040C, strain nat1, hits give low values 1.01 | locus YDL074C, strain BRE1, hits give low values 0.978 | locus YDL101C, strain DUN1, hits give low values 0.988 | locus YDL134C, strain PPH21, hits give low values 1.04 | locus YDL185W, strain tfp1, hits give low values 0.979 | locus YDL192W, strain arf1, hits give low values 0.995 | locus YDR001C, strain nth1, hits give low values 1 | locus YDR069C, strain doa4, hits give low values 0.999 | locus YDR101C, strain arx1, hits give low values 1.01 | locus YDR137W, strain rgp1, hits give low values 1.03 | locus YDR150W, strain NUM1, hits give low values 0.992 | locus YDR159W, strain sac3, hits give low values 1.03 | locus YDR162C, strain NBP2, hits give low values 1 | locus YDR195W, strain ref2 1.01 | locus YDR297W, strain sur2, hits give low values 1 | locus YDR318W, strain mcm21, hits give low values 0.988 | locus YDR334W, strain swr1, hits give low values 0.996 | locus YDR335W, strain msn5, hits give low values 1.01 | locus YDR363W, strain ESC2, hits give low values 0.998 | locus YDR388W, hits give low values 1 | locus YDR392W, strain spt3, hits give low values 0.993 | locus YDR502C, strain sam2, hits give low values 0.998 | locus YEL003W, strain gim4, hits give low values 0.977 | locus YEL037C, strain rad23, hits give low values 1 | locus YEL061C, strain CIN8 (second series), hits give low values 1.02 | locus YEL061C, strain CIN8, hits give low values 0.997 | locus YER002W, strain NOP16, hits give low values 1.01 | locus YER015W, strain faa2, hits give low values 1.02 | locus YER016W, strain bim1, hits give low values 1 | locus YER110C, hits give low values 0.984 | locus YER111C, strain swi4, hits give low values 0.993 | locus YER155C, strain BEM2 (second series), hits give low values 1 | locus YER155C, strain BEM2, hits give low values 1 | locus YER167W, strain BCK2, hits give low values 0.995 | locus YFR010W, strain ubp6, hits give low values 0.984 | locus YGL078C, strain dbp3, hits give low values 1 | locus YGL086W, strain mad1, hits give low values 0.998 | locus YGL167C, strain pmr1, hits give low values 1.02 | locus YGL173C, strain kem1, hits give low values 0.98 | locus YGL227W, strain vid30, hits give low values 1 | locus YGL240W, strain doc1, hits give low values 1.01 | locus YGL248W, strain PDE1, hits give low values 0.961 | locus YGL253W, strain hxk2, hits give low values 0.989 | locus YGR135W, strain pre9, hits give low values 0.95 | locus YGR229C, strain SMI1, hits give low values 1.02 | locus YGR252W, strain gcn5, hits give low values 1.01 | locus YHR013C, strain ard1, hits give low values 0.993 | locus YHR027C, strain rpn1, hits give low values 1 | locus YHR030C, strain SLT2, hits give low values 1 and 1.04 and 1.03 | locus YHR079C, strain IRE1 (second series), hits give low values 0.994 | locus YHR079C, strain IRE1, hits give low values 1.03 and 1.04 | locus YHR094C, strain hxt1, hits give low values 0.996 | locus YHR129C, strain ARP1, hits give low values 1.01 | locus YHR142W, strain chs7, hits give low values 1 | locus YHR200W, strain rpn10, hits give low values 0.994 | locus YIL066C, strain RNR3, hits give low values 0.987 | locus YIL073C, strain SPO22, hits give low values 0.891 | locus YIL125W, strain kgd1, hits give low values 1 | locus YIR030C, strain dcg1, hits give low values 0.982 | locus YJL092W, strain hpr5, hits give low values 1.01 | locus YJL095W, strain BCK1 (second series), hits give low values 1.01 | locus YJL095W, strain BCK1, hits give low values 0.972 and 1.03 | locus YJL115W, strain asf1, hits give low values 1.01 | locus YJL129C, strain trk1, hits give low values 0.998 | locus YJL134W, strain LCB3, hits give low values 1 | locus YJL154C, strain vps35, hits give low values 1.01 | locus YJL164C, strain tpk1, hits give low values 1.01 | locus YJL166W, strain qcr8, hits give low values 1 | locus YJL168C, strain set2, hits give low values 1.01
